# From PubChem BioAssay
# A selection: hits, their analogues and other compounds. The true share with any hit is near 2.8%.
# Pol beta inh – DNA polymerase beta (human) inhibition | P06746 | Pol beta primer extension/strand displacement, fluorescence kinetic | Potency, µM (titrated, usually from 114 µM), for the others: at the top dose activity change, negative = inhibition, actives largely listed as inhibitors | hit rate 1.3% among 340,000; further: potency means the concentration at half of the fitted maximal effect; on the % scale 0 is the no-effect control and ±100 the full control effect
#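 Preincubation: enzyme (10 nM) with compound, 15 min, RT. Reaction: substrate added to 50 nM final. Reads: 0 and 10 min. Analysis: normalized, Hill fit.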
# Pol kappa inh-1 – blocks human DNA polymerase kappa activity; Q9UBT6; purified Pol kappa, fluorescent DNA synthesis assay, 10 min; AID 588579; hit rate 0.53% among 400,000; Potency, µM (top dose mostly 107 µM), inactives show top-dose activity, negative = inhibition, most hits filed as inhibitors; further: potency means the concentration at half of the fitted maximal effect; on the % scale 0 is the no-effect control and ±100 the full control effect
#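 Readout: fluorescence, taken kinetically at 0 and 10 min. Conditions: 10 nM Pol kappa, 15 min RT compound preincubation, 50 nM substrate final. Controls: enzyme-free buffer wells.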
# WRN helicase inh – WRN helicase (human) inhibition; WRN helicase unwinding, fluorescent forked duplex, kinetic; hit rate 0.46% among 360,000; Potency, µM (highest dose often 114 µM), inactives show at the top dose activity change, negative = inhibition, actives largely listed as inhibitors; AID 651768; Q14191; further: potency means the concentration at half of the fitted maximal effect; on the % scale 0 is the no-effect control and ±100 the full control effect; nearly all actives have a fitted effect of over 55% in size
#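 Kinetic fluorescence helicase assay: unwinding of a quenched forked DNA duplex (100 nM final) with 2 mM ATP final raises red fluorescence (525/598 nm). Compounds sat 15 min at room temperature with 20 nM WRN beforehand.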
# Pol eta inh-1 – DNA polymerase eta (human) inhibition; Q9Y253; recombinant Pol eta, fluorescent DNA replication assay; Potency, µM (top dose mostly 114 µM), for the others: top-dose activity change, negative = inhibition, actives largely listed as inhibitors; hit rate 1.2% among 390,000; AID 588591; further: potency means the concentration at half of the fitted maximal effect; on the % scale 0 is the no-effect control and ±100 the full control effect
#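 Pol eta (10 nM) was preincubated with compounds for 15 min at room temperature, after which fluorescent replication substrate (50 nM final) was added to start the reaction. Fluorescence was read kinetically at 0 and 10 min.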
# Pol iota inh – blocks human DNA polymerase iota activity; Pol iota fluorescent replication assay, 10 min; AID 588590; hit rate 1% among 390,000; Potency, µM (titrated, usually from 115 µM), for inactives: top-dose activity, negative = inhibition, most hits filed as inhibitors; Q9UNA4; further: potency means the concentration at half of the fitted maximal effect
#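 Fluorescent replication assay read twice, at 0 min and 10 min after adding 50 nM (final) substrate. Enzyme (10 nM) and compounds were first incubated 15 min at room temperature; enzyme-free buffer wells were negative controls.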
# PI5P4Ka inh – blocks human PI5P4K alpha kinase activity; AID 652105; max response, %; P48426; hit rate 1.2% among 330,000; PI5P4Kalpha enzyme, ADP-Glo luminescence, 60 min; stronger effect = lower value; active means max response of -50% or lower; inconclusive means between -30% and -50%; inactive means -30% or higher; further: value at the top dose of about 77 µM; on the % scale 0 is the no-effect control and ±100 the full control effect
#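 Compounds were pin-transferred onto PI5P4Kalpha and substrate in HEPES pH 7.4 buffer with EGTA, CHAPS and 5% DMSO. ATP (5 microM final) started the reaction, which ran 60 minutes at room temperature before ADP-Glo detection.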
# Pol iota confirm – Human Pol iota inhibitor confirmatory assay; Pol iota primer extension, TAMRA/BHQ fluorescence; hit rate 77% among 1,500; Potency, µM, actives largely listed as inhibitors; shares compounds with Pol kappa inh-1; further: potency means the concentration at half of the fitted maximal effect
# Pol kappa inh-2 – Pol kappa (human) inhibition, cherry-pick confirmation. shares compounds with Pol eta inh-1. purified Pol-kappa, fluorescent strand-displacement substrate. Potency, µM, actives largely listed as inhibitors. hit rate 76% among 920; further: potency means the concentration at half of the fitted maximal effect
# Pol eta inh-2 – confirmation of human DNA polymerase eta inhibitors | Potency, µM, usual class: inhibitors | hit rate 64% among 2,600 | AID 720502 | Pol eta primer extension, TAMRA/BHQ fluorescence, 10 min | shares compounds with Pol eta inh-1; further: potency means the concentration at half of the fitted maximal effect
# * = called active by the depositor; ? = inconclusive; . = no result shown; [ ] = another dose, or the depositor's remark. Unless noted, the call rests on the fitted dose curve; in most records, active means well fitted curve in the direction sought with a large enough effect; inconclusive means small, poorly fitted or top-dose-only effect, or another doubt; inactive means no such curve, though single readings can be large; an effect the other way counts as inactive or inconclusive.
SMILES,Pol beta inh,Pol kappa inh-1,WRN helicase inh,Pol eta inh-1,Pol iota inh,PI5P4Ka inh,Pol iota confirm,Pol eta inh-2,others
N#Cc1c(NC(=O)/C=C/c2ccco2)sc2c1CCCC2,?,-25.7%,?,?,50.1µM*,-62.9*,.,84.9*,
CN(C)S(=O)(=O)c1cccc(NC(=S)N/N=C/c2ccc(O)c(O)c2O)c1,-11.1%,?,28.2µM*,?,?,-97.4*,13.4*,19*,
CC(=O)Nc1nnc(SCc2cc(=O)c3cc(C)ccc3[nH]2)s1,39.8µM*,-2.5%[60.1 µM],.,50.1µM*,79.4µM*,.,67*,?,Pol kappa inh-2=16.8*
Cc1cc2nc3c(=O)[nH]c(=O)[nH]c3nc2c([N+](=O)[O-])c1N,35.5µM*,28.2µM*,50.1µM*,3.55µM*,?,-76.4*,23.8*,21.3*,Pol kappa inh-2=16.8*
O=C(/C=C/c1ccco1)NCCCN1CCN(CCCNC(=O)/C=C/c2ccco2)CC1,21.8%,-10.4%,-8.2%,-12.8%,3.2%,-15.1,.,.,
CC(=O)c1ccc(OC(=O)C2CSC3(C)CCC(=O)N23)cc1 (stereo unspecified),.,-35.1%,-22.0%,8.91µM*,17.8µM*,1.6,.,?,
CCOC(=O)c1nc2sc(C)c(C)c2c(=O)[nH]1,31.7%,11.9%,1.6%,-11.3%,68.2%,.,.,.,
CCSc1nc(-c2ccc(OC)cc2)nc2c1Cc1c(CO)cnc(C)c1O2,20.1%,1.8%,.,19.4%,-22.8%,.,.,.,
C/C(CC(=O)NC12CC3CC(CC(C3)C1)C2)=N\NC(=O)c1ccc(F)cc1,30.9%,-1.0%,5.0%,-21.8%,138.8%,-4.5,.,.,
Nc1ncnc2oc(-c3ccco3)c(-c3ccco3)c12,6.31µM*,25.1µM*,?,39.8µM*,?,.,42.3*,84.9*,
NC1=C(Cl)C(=O)c2ccc(S(N)(=O)=O)cc2C1=O,.,-19.0%,?,10µM*,3.98µM*,?,75.2*,37.9*,
Cc1ccc(Sc2ccc(/C=C3/C(=O)NN(c4ccccc4)C3=O)o2)cc1,?,?,-11.4%[11.6 µM],22.4µM*,-96.0%,?,67*,?,Pol kappa inh-2=23.8*
O=C(N/N=C/c1cc(Br)c(Br)o1)c1ccc2c(c1)OCCO2,8.91µM*,?,?,12.6µM*,?,-56.8*,?,30.1*,
CC1(C(=O)NS(=O)(=O)c2ccc(Cl)s2)CCN1C(=O)C1(c2ccc(Cl)cc2)CC1 (stereo unspecified),.,.,-4.5%,.,.,-10.1,.,.,
CCOC(=O)c1cccc(NC(=O)c2cc3cc4cc(OC)ccc4nc3s2)c1,?,-21.2%,.,?,256.8%,.,?,?,Pol kappa inh-2=18.9*
CCOc1cccc(CNCCO)c1OCc1ccc(Cl)cc1Cl,0.8%,-8.4%,25.0%,-15.9%,13.8%,-3.9,.,.,
CC(=O)Nc1sc2c(c1-c1nc3ccccc3s1)CCCNC2,.,.,.,.,.,.,?,.,
Cc1ccc(CSc2nnc3c(n2)OC2(Nc4ccccc4-3)C(=O)Nc3ccc(F)cc32)cc1 (stereo unspecified),1.2%,-8.2%,-32.3%,-27.6%,?,.,.,.,
O=C(COC(=O)c1ccc(O)cc1O)Nc1ncc(Cl)cc1Cl,.,-16.9%,-4.3%[11.6 µM],?,-8.7%,-12.7,.,?,
Cc1cc(/C=N/Nc2ccc([N+](=O)[O-])cn2)c(C)n1-c1ccc(C(=O)O)cc1,?,79.4µM*,50.1µM*,17.8µM*,17.8µM*,-83.7*,?,67.5*,
O=C(O)c1ccc(N=Nc2c(O)ccc3ncccc23)cc1,5.01µM*,28.2µM*,?,2.82µM*,3.98µM*,?,33.6*,15.1*,Pol kappa inh-2=10.6*
